TDP1 cell noCPT: qHTS for Inhibitors of human tyrosyl-DNA phosphodiesterase 1 (TDP1): qHTS in cells in absence of CPT | DT40 Tdp1-/- hTDP1 cells, no CPT, ATP luminescence, 48 h | Potency, µM (highest dose often 46.2 µM), usual class: inhibitors | hit rate 15% among 420,000; further: nearly all actives have a fitted effect of over 55% in size
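Chicken DT40 Tdp1-/- cells complemented with human TDP1, screened without camptothecin (DMSO vehicle only), 400 cells/well. Compounds pin-transferred, cells incubated at 37 °C for at least 48 hr. Growth read as ATP-dependent luminescence (CellTiter-Glo, 30 min at RT).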
HT1080 IDH1KD tx: qHTS for induction of synthetic lethality in tumor cells producing 2HG: qHTS for the HT-1080-IDH1KD cell line | AID 686971, 2013 | Potency, µM (series often up to 46.1 µM), hits mostly cytotoxic | hit rate 2% among 360,000 | HT-1080 IDH1 knockdown viability, ATP luminescence, 48 h
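% activity derives from luminescence (CellTiter-Glo), normalised to DMSO and no-cell wells. HT-1080-IDH1KD cells, 750/well, had 48 h compound exposure at 37 °C.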
ELG1 DNA repair: qHTS screen for small molecules that inhibit ELG1-dependent DNA repair in human embryonic kidney (HEK293T) cells expressing luciferase-tagged ELG1 | HEK293T ELG1-luciferase reporter, luminescence, 16 h; DNA damage induced by 5-fluorouridine | Potency, µM (titrated, usually from 46.1 µM), actives largely listed as inhibitors | hit rate 2.3% among 330,000; further: nearly all actives have a fitted effect of over 55% in size
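Luminescence from the luciferase reporter, measured 30 min after ONE-Glo reagent at room temperature, was the read-out. Beforehand, 2,000 cells per well were exposed for 16 hr at 37 °C to 5-fluorouridine together with compound or vehicle.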
TDP1 cell CPT: qHTS for Inhibitors of human tyrosyl-DNA phosphodiesterase 1 (TDP1): qHTS in cells in presence of CPT; Potency, µM (titrated, usually from 46.2 µM), usual class: inhibitors; hit rate 12% among 420,000; AID 686979, 2013; chicken DT40 Tdp1-/-;hTDP1 cells + 20 nM CPT, ATP luminescence, 48 h; further: nearly all actives have a fitted effect of over 55% in size
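Chicken DT40 Tdp1-/- cells stably complemented with human TDP1 were seeded at 400 cells/well in medium containing 20 nM camptothecin, exposed to pin-transferred compounds, and grown at 37 °C for at least 48 hr. Viability was read as ATP luminescence.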
HT1080NT lethal: qHTS for induction of synthetic lethality in tumor cells producing 2HG: qHTS for the HT-1080-NT fibrosarcoma cell line; Potency, µM (top dose mostly 46.1 µM), hits mostly cytotoxic; HT-1080-NT fibrosarcoma viability, CellTiter-Glo ATP luminescence, 48 h; AID 686970, 2013; hit rate 1.6% among 360,000;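 further: NT is the 2HG producing partner of a matched IDH1 knockdown line; nearly all actives have a fitted effect of over 55% in size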
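HT-1080-NT fibrosarcoma cells (2HG-overproducing), 750 cells/well in RPMI with 5% FBS, dosed after 2 h and incubated 48 h at 37C. CellTiter-Glo luminescence normalized to DMSO and no-cell wells; concentration-response curves fitted and classed.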
IL1B secr inh: qHTS for Inhibitors of Inflammasome Signaling: IL-1-beta AlphaLISA Primary Screen; THP-1 LPS/ATP IL-1B secretion, AlphaLISA, 16 h; stronger effect = lower value; AID 743279, 2014; activity change, % at 57.5 µM; hit rate 4.7% among 360,000; in the data active means activity change below about -50%; inconclusive means mostly about -30% to -49%
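THP-1 cells pretreated 1 hr with compounds (up to 57.5 uM final), then stimulated with LPS (250 ng/mL final) plus ATP (1.25 mM final); secreted IL-1B measured by AlphaLISA after 16 hr, decreased signal indicating inhibition.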
Numbers stand for hits; - = inactive; ? = inconclusive; . = no result shown; [ ] = another dose, or the depositor's remark. This is a sample that favours compounds with a hit; in the whole collection about 19% have one here. Unless noted, the call rests on the fitted dose curve; in most records, active means well fitted curve in the direction sought with a large enough effect; inconclusive means small, poorly fitted or top-dose-only effect, or another doubt; inactive means no such curve, though single readings can be large; an effect the other way counts as inactive or inconclusive.

SMILES	TDP1 cell noCPT	HT1080 IDH1KD tx	ELG1 DNA repair	TDP1 cell CPT	HT1080NT lethal	IL1B secr inh
COc1cc(NC(=O)C2CCCN(S(=O)(=O)c3ccc4c(c3)CCCN4C(C)=O)C2)cc(OC)c1 (centres undefined)	-	-	9.2µM	-	-	-
COc1cc(Cl)c(NC(=O)CCS(=O)(=O)c2cc3c(cc2Cl)NC(=O)CO3)c(OC)c1	-	.	.	-	.	.
CCN(CC)c1cc(C)c2cc(NC(=O)c3ccccc3OC)ccc2n1	16µM	?	?	?	?	.
CN1CCN(c2ccc(Cl)cc2NC(=O)c2ccc(S(=O)(=O)N3CCCCCC3)cc2)CC1	16.4µM	-	-	?	-	-
CC(=O)c1ccc(O)c(CSC2=NCCS2)c1	-	-	-	-	-	-
COc1ccc(/C=N/NC(=O)c2cc3c(ccc4ccccc43)o2)cc1OC	?	-	?	?	-	-
Cc1ccc(NS(=O)(=O)c2ccc(Cl)nc2)c(C)c1	-	-	-	?	-	-
CN(C)c1cc(Nc2ccc(O)cc2)c([N+](=O)[O-])c2nonc12	-	-	-	-	-	-
COC(=O)c1nnn(CC(=O)Nc2cc(F)ccc2F)c1C(=O)OC	-	.	.	-	.	.
CS(=O)(=O)N(CC(=O)N/N=C/c1cc([N+](=O)[O-])ccc1Cl)c1ccccc1	18µM	-	-	?	-	-
CN(Cc1ccc(F)cc1)C(=O)c1cccc(S(=O)(=O)N2CCN(Cc3ccccc3)CC2)c1	13µM	-	-	21µM	-	-61
CCOc1ccc(NC(=O)CCn2cnc3onc(-c4ccc(F)cc4)c3c2=O)cc1	-	.	.	-	.	.
Cc1cc(NC(=O)NC(=O)c2ccccc2NC(=O)CN)ccc1Oc1ncc(Br)cn1	0.58µM	?	.	0.82µM	0.52µM	-
CC1CCCN(C(=O)c2cc(-c3cccs3)nc3ccccc23)C1 (centres undefined)	23µM	-	?	?	-	-
Cc1ccc(NC(=O)CCN2CCN(CCO)CC2)cc1C	-	.	.	-	.	.
COc1ccc2[nH]c(=O)c(CN(C(=O)c3cccnc3)c3ccc(C)c(C)c3)cc2c1	?	-	?	12µM	-	-
Cc1ccc(S(=O)(=O)NC(CCc2ccccc2)CC(=O)C(C)(C)C)cc1 (centres undefined)	16µM	-	-	23µM	-	-
Cc1cccc(CNc2ncnc3[nH]ncc23)c1	?	-	.	?	-	-
COc1ccc(OC)c(CCNC(=O)Cn2nc(C)n3c(cc4sccc43)c2=O)c1	-	.	.	-	.	.
CC(C)NC(=O)C1(C)CSCC(=O)N1Cc1cccc(C(F)(F)F)c1 (centres undefined)	-	-	.	-	-	-
O=C1NC(Cc2ccc(O)cc2)c2nc3cc(F)ccc3c(=O)n2-c2cc(Cl)ccc21 (centres undefined)	.	.	-	.	.	.
CCOC(=O)N1CCN(C(=O)CN(c2ccc(C)cc2C)S(=O)(=O)c2ccccc2)CC1	-	.	.	-	.	.
CCOc1ccc(NC(=O)COc2ccc(C(=O)NCc3cccnc3)cc2OC)cc1	?	-	-	?	-	-
C#CCn1c(S(=O)(=O)Cc2ccc(F)cc2)nc(-c2ccccc2)c1-c1ccccc1	10.3µM	1.41µM	-	14.6µM	?	?
COc1cccc(CNC(=O)CCCN2C(=O)CCn3nc(-c4cccn4C)cc32)c1	-	.	.	-	.	.
SMILES	TDP1 cell noCPT	HT1080 IDH1KD tx	ELG1 DNA repair	TDP1 cell CPT	HT1080NT lethal	IL1B secr inh
CC(C)N(C(=O)CSc1ccc(S(=O)(=O)N2CCCCC2)cn1)C(C)C	-	-	-	16.4µM	-[9.24 µM]	-
O=c1cc(Cc2nnc(SCc3ccccc3)n2-c2ccc(Cl)cc2)[nH]c(=O)[nH]1	-	-	-	-	-	-
Cc1cc(=O)n(Cc2ccc(Br)cc2F)c2c1c(C)nn2-c1ccccc1	-	.	.	-	.	.
CC(=O)Oc1c(C)c(=O)n(C)c2ccccc12	-	-	-	-	-	-89
CC(=O)N1CCCc2cc(S(=O)(=O)N(C)CC(=O)Nc3ccc(Cl)cc3C)ccc21	23µM	.	.	23µM	.	.
N#C/C(=C\c1ccccc1)C(=O)NCc1ccc(F)cc1	?	?	-	?	?	-98
CCc1ccc(NC(=O)C(=O)NCC2CCCN2S(=O)(=O)c2ccccc2)cc1 (centres undefined)	20.6µM	?	?	?	-	-
O=C(Cn1cc(SCc2cccc(F)c2)c2ccccc21)N1CCCC1	21µM	.	.	?	.	.
Cc1ccc(CN2CCCn3nc(C(=O)NCc4ccc(N(C)C)cc4)cc3C2=O)cc1	13µM	.	.	?	.	.
CCOC(=O)C1(Cc2cccc(Cl)c2)CCCN(C(=O)c2cc(C)[nH]n2)C1 (centres undefined)	-	-	-	-	-	-
O=C(c1ccc(S(=O)(=O)NCc2ccco2)cc1)N1CCCC1	-	-	-	-	-	-
COc1cccc(-c2nn(C)c3sc(C(=O)NCCCN(C)Cc4ccccc4)cc23)c1	16µM	18µM	-	?	18µM	-79
Cc1nnc(N2CCC(C(=O)NCCc3ccccc3)CC2)c2nn(-c3ccc(Cl)cc3)c(C)c12	20.6µM	.	.	14.6µM	.	.
CC1CCN(CC(CS(=O)(=O)c2ccc([N+](=O)[O-])cc2)N2CCC(C)CC2)CC1 (centres undefined)	2.3µM	-	?	2.1µM	-	-76
CC(C)(CC(=O)c1ccccc1)CC(=O)c1ccccc1	?	-	.	-	-	-
CN(C)CCCN(C(=O)CCOc1ccccc1)c1nc2c(F)cccc2s1	4.6µM	7.3µM	-	5.8µM	15µM	-60
COc1ccc(/C=C/C(=O)c2ccc(O)cc2)cc1COc1ccc(F)cc1	?	?	?	?	?	-98
CCCC1(CCC)NC(=O)N(CC(=O)c2cc(C)n(-c3ccc4c(c3)OCO4)c2C)C1=O	20.6µM	-	-	?	-	-
CCOc1c2ccc(C(=O)NCc3ccc(C(F)(F)F)cc3C(F)(F)F)cc2nn1C	-	-	?	-	-	-51
O=C(O)CC/C(=C/c1cccc(NC(=O)c2ccccc2Cl)c1)c1nc2ccccc2s1	?	-	.	-	?	-
CCN(C(=O)Cn1nc(Cc2cccnc2)c2ccccc2c1=O)c1ccccc1F	-	.	.	?	.	.
O=C(CN1CCN(S(=O)(=O)c2ccc3ccccc3c2)CC1)Nc1ccc2c(c1)CCC2	?	-	?	23.1µM	-	-
